C diff growth: inhibitors of Clostridium difficile growth; 86,000 compounds, 0.25% hits; growth activity, negative = inhibition, % at 16 µg/mL (by protocol); Clostridium difficile clinical isolate growth, OD600, 24 h; stronger effect = lower value;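 active = mean growth activity at or below -80% and every replicate also at or below -80%; inconclusive = mean at or below -80% but some replicate above -80%; inactive = mean growth activity above -80%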
Pf Dd2 growth: inhibitors of Plasmodium falciparum Dd2 growth. P. falciparum Dd2 growth, SYBR Green, 72 h; stronger effect = lower value. activity change, % at 10 µM. 94,000 compounds, 2.3% hits; in the data active = activity change below about -80%; inconclusive = no clear call, values can overlap the other calls
T cruzi growth-1: blocks T. cruzi growth in NIH3T3 culture; AID 624255; T. cruzi beta-gal in NIH3T3, GalScreen luminescence, 90 h; inhibition, % at 8.34 µM; 77,000 compounds, 5.9% hits;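 active = mean inhibition above about 93%, with at least 55% of replicates each passing it, limit read from the data, passing the limit was not always enough; inconclusive = only one of those two conditions holds; inactive = neither condition holds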
T cruzi growth-2: blocks T. cruzi growth in NIH3T3 host cells; T. cruzi beta-gal in NIH3T3, GalScreen luminescence, 90 h; inhibition, % at 8.35 µM; shares compounds with T cruzi growth-1; AID 651739; 5,600 compounds, 72% hits;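 active = mean replicate inhibition above about 95% and at least 55% of replicates individually reaching it, limit read from the data; inconclusive = only one of the two criteria is met; inactive = neither criterion is met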
T cruzi growth-3: blocks T. cruzi growth in NIH3T3 host cells; shares compounds with T cruzi growth-1; T. cruzi beta-gal in NIH3T3, GalScreen luminescence, 90 h; inhibition, % at 2.09 µM; 5,600 compounds, 21% hits;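 active = mean inhibition above about 95%, with at least 55% of replicates also reaching it, limit read from the data; inconclusive = meets just one of the two conditions; inactive = meets neither condition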
3T3 cytotox: NIH/3T3 (mouse) viability loss. shares compounds with T cruzi growth-1. NIH/3T3 viability, CellTiter-Glo ATP luminescence, 90 h. cytotoxicity (signal decrease), % at 8.35 µM. 5,600 compounds, 14% hits. AID 651742;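 active = mean signal decrease across replicates above about 35% based on untreated-well scatter, with enough replicates individually passing, limit read from the data; inconclusive = no rule stated though some were filed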
3T3 cytotox 2: NIH/3T3 (mouse) viability loss; NIH/3T3 viability, CellTiter-Glo ATP luminescence, 90 h; 5,600 compounds, 56% hits; inhibition, % at 24.9 µM; shares compounds with T cruzi growth-1; AID 651744;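 active = mean loss of cell viability signal at or above a set limit, and enough replicates individually reaching it; inconclusive = meets only the mean limit or only the replicate share; inactive = meets neither condition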
Of the large screens only hits and unclear results are named; the others gave an inactive call (follow-up assays come after a bar, where shown). Hits are enriched below; roughly 6.8% of the tested compounds scored in any of these assays.

O=C(C[C@@H]1CC[C@H]2[C@@H](COC[C@H](O)CN2Cc2cc(F)cc(F)c2)O1)NC1CCCC1	none
Cn1cnc(S(=O)(=O)N2CCCCN3[C@@H](CO)[C@@H](c4ccc(-c5ccccc5)cc4)[C@@H]3C2)c1	T cruzi growth-1 114 | T cruzi growth-2 inactive | T cruzi growth-3 inactive | 3T3 cytotox inactive | 3T3 cytotox 2 40
COc1ccc(NC(=O)Nc2ccc3c(c2)C(=O)N([C@@H](C)CO)C[C@H](C)[C@@H](CN(C)S(=O)(=O)c2ccc(F)cc2)OCCCC[C@H](C)O3)cc1	none
C[C@@H]1CN([C@@H](C)CO)S(=O)(=O)c2ccc(C#Cc3ccccc3)cc2O[C@@H]1CN(C)S(=O)(=O)c1ccccc1F	T cruzi growth-1 123.4 | T cruzi growth-2 104.9 | T cruzi growth-3 109.4 | 3T3 cytotox inactive | 3T3 cytotox 2 47.0
COc1cccc(NC(=O)N[C@@H]2C=C[C@H](CC(=O)N3CCN(C)CC3)O[C@@H]2CO)c1	none (no result: T cruzi growth-1)
COc1ccccc1NC(=O)N1CCCCN2[C@H](CO)[C@H](c3ccc(-c4ccccc4)cc3)[C@H]2C1	T cruzi growth-1 108 | T cruzi growth-2 108 | T cruzi growth-3 inactive | 3T3 cytotox inactive | 3T3 cytotox 2 105
COc1ccc(NC(=O)Nc2cccc3c2O[C@@H](CN(C)Cc2ccc(C(=O)O)cc2)[C@@H](C)CN([C@H](C)CO)C3=O)cc1	T cruzi growth-1 102 | T cruzi growth-2 inactive | T cruzi growth-3 inactive | 3T3 cytotox inactive | 3T3 cytotox 2 inactive
C[C@H](CO)N1C[C@H](C)[C@H](CN(C)C(=O)Nc2ccc3c(c2)OCO3)OCCCC[C@H](C)Oc2ccc(NC(=O)Nc3ccc(C(F)(F)F)cc3)cc2C1=O	T cruzi growth-1 98 | T cruzi growth-2 101 | T cruzi growth-3 110 | 3T3 cytotox inactive | 3T3 cytotox 2 inactive
CCC(=O)Nc1ccc2c(c1)C(=O)N(C)[C@@H]1CC[C@@H](CC(=O)O)O[C@@H]1CO2	none
CN(C)CC#Cc1ccc([C@@H]2[C@H](C#N)N[C@@H]2CO)cc1	none
C[C@@H]1CCCCO[C@H](CN(C)C(=O)Nc2cccc3ccccc23)[C@@H](C)CN([C@H](C)CO)C(=O)c2cc(NS(=O)(=O)c3ccc(Cl)cc3)ccc2O1	none
C[C@@H]1CN([C@@H](C)CO)C(=O)c2cc(C#Cc3ccccc3F)cnc2O[C@@H]1CN(C)C(=O)Cc1cccnc1	none (no result: T cruzi growth-1)
C[C@@H]1CCCCO[C@H](CN(C)C(=O)Nc2ccc(C(F)(F)F)cc2)[C@@H](C)CN([C@H](C)CO)C(=O)c2cc(NC(=O)c3ccccc3)ccc2O1	none
CC(C)NC(=O)Nc1ccc2c(c1)C(=O)N([C@H](C)CO)C[C@H](C)[C@H](CN(C)S(=O)(=O)c1ccc(Cl)cc1)O2	none
C[C@H](CO)N1C[C@H](C)[C@@H](CN(C)C(=O)Cc2ccncc2)Oc2cc(C3=CCCCC3)ccc2S1(=O)=O	none
CC(C)NC(=O)Nc1ccc2c(c1)C(=O)N([C@@H](C)CO)C[C@H](C)[C@@H](CN(C)S(=O)(=O)c1ccc(Cl)cc1)OCCCC[C@H](C)O2	none
CCCC#Cc1ccc([C@H]2[C@@H](CO)N3CCCCN(C(=O)c4ccc5c(c4)OCO5)C[C@H]23)cc1	T cruzi growth-1 117 | T cruzi growth-2 104 | T cruzi growth-3 inactive | 3T3 cytotox 51 | 3T3 cytotox 2 103
O=C(c1ccccc1F)N1C[C@@H]2[C@H](c3ccccc31)[C@@H](CO)N2C(=O)c1ccncc1	none
Cc1cc(C(=O)Nc2ccc3c(c2)C(=O)N(C)[C@@H]2CC[C@@H](CC(=O)N[C@H](C)c4ccccc4)O[C@@H]2CO3)no1	none
CC(C)NC(=O)N(C)C[C@@H]1Oc2c(NC(=O)Nc3cccc4ccccc34)cccc2C(=O)N([C@@H](C)CO)C[C@@H]1C	none
C[C@H](CO)N1C[C@H](C)[C@H](CN(C)C(=O)C2CCCCC2)OCCCC[C@H](C)Oc2ccc(NC(=O)Nc3ccccc3)cc2C1=O	none
C[C@H]1CN([C@@H](C)CO)C(=O)c2cc(-c3cccnc3)cnc2O[C@H]1CN(C)C(=O)C1CCOCC1	none
CCCN(C)C[C@H]1OCCCC[C@@H](C)Oc2ccc(NC(=O)C3CCCCC3)cc2C(=O)N([C@H](C)CO)C[C@@H]1C	none
